Hits are enriched below; roughly 1.5% of the tested compounds scored in any of these assays.
AID504770: E. coli YBA685 growth inhibition, screen for V. cholerae RctB inhibitors | E. coli YBA685 rctB-dependent plasmid, OD600 growth, 3 h; active compounds read low | z-score (no concentration beside the values) | 130,000 compounds, 0.27% hits; in the data active = z-score below about -2, passing the limit was not always enough
MbtI inh: blocks the Mycobacterium tuberculosis siderophore enzyme MbtI. P9WFX0. purified MbtI enzyme, fluorescence intensity read-out. inhibition, % (concentration not given with the values). 100,000 compounds, 0.89% hits. AID 493033; in the data active = inhibition mostly above about 56%, no sharp cut-off; inactive = mostly below about 77%
Polio RdRp inh: poliovirus RNA polymerase inhibition; P03300; poliovirus polymerase elongation, fluorescence polarization; active compounds read low; % elongation, % (compound at 16.7 µg/mL); 150,000 compounds, 0.66% hits; AID 588519; in the data active = % elongation below about 90%
Target sequence (P03300 1749-2209 limits assumed): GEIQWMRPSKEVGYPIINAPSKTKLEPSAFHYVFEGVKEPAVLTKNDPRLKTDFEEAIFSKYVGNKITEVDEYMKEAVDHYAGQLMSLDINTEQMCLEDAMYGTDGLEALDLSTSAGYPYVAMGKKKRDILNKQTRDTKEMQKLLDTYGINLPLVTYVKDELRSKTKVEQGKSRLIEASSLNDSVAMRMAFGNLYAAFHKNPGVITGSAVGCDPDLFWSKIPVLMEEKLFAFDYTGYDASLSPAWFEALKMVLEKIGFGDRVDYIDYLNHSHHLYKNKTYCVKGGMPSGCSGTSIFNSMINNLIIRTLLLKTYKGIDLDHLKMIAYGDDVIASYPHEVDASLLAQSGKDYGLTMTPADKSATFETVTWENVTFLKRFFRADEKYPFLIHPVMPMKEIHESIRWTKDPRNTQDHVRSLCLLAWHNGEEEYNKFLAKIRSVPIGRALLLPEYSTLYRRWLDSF
MenB inh: Mtb MenB enzyme inhibition; MenB enzyme assay, absorbance read-out; inhibition, % (concentration not given with the values); AID 540299; P9WNP5; 100,000 compounds, 0.43% hits; in the data active = inhibition above about 21%, passing the limit was not always enough
Each line names hits and unclear results; the compound was inactive in the other large screens; ! = a repeat was not active.

O=C(CSc1ncnc2[nH]ncc12)CSc1ncnc2[nH]ncc12	MenB inh active
CCCc1n[nH]c(=S)n1N	MbtI inh 69
CSC1=C(C#N)C(=C(C#N)C#N)NC(C)=N1	none (no result: MbtI inh, Polio RdRp inh, MenB inh)
Cn1c(=O)[nH]c2nncnc2c1=O	Polio RdRp inh 43
Cn1c(=O)c2ccccc2n2c(CN3C(=O)NC4(CCCc5sccc54)C3=O)nnc12 (centres undefined)	none
N=C1C(c2nc3ccccc3s2)=C(O)CN1N1C(=O)c2ccccc2C1=O	Polio RdRp inh 89
O=C(O)c1cc(-c2ccco2)nc2ccc(Br)cc12	Polio RdRp inh 73 (no result: MbtI inh)
CN(C)CCNc1ncnc2sc(-c3ccccc3)cc12	Polio RdRp inh 87.0
COc1ccc(CCN2COc3ccc4c5c(oc4c3C2)C(=O)c2ccccc2C5=O)cc1OC	none
Cn1c(SCc2cnc(-c3ccccc3)s2)nnc1C1COc2ccccc2O1 (centres undefined)	none
O=C(Nc1ccc(N2CCOCC2)c2nonc12)c1ccco1	none
Nc1nonc1C(=O)N1CCCC1	MenB inh 46
COc1ccc(N2CCN(C(=O)CCC(=O)NNc3nc4ccccc4c4nc(C)nn34)CC2)cc1	Polio RdRp inh 87 (no result: AID504770, MbtI inh, MenB inh)
NC(=O)CSc1nc2cc(S(=O)(=O)N3CCOCC3)ccc2o1	Polio RdRp inh 76
CCOC(=O)N1CCN(S(=O)(=O)c2ccccc2)CC1	none (no result: MbtI inh, Polio RdRp inh, MenB inh)
O=C(NCCN1C(=O)S/C(=C\c2ccc(F)cc2)C1=O)c1cc(F)c(F)c(F)c1F	none (no result: MenB inh)
S=C(NCCc1ccccc1)NNc1nc2ccccc2o1	Polio RdRp inh 37
Cn1cccc1/C=C/C(=O)O	Polio RdRp inh 76
O=c1c(=S)[nH]ccn1-c1ccccc1	MbtI inh 93
O=C(NC1CCCC1)c1ccc2c(=O)n(Cc3ccco3)c(=O)n(Cc3cccc(Cl)c3)c2c1	none
O=C(Cn1c(CCCO)nc2ccccc21)N1CCc2ccccc21	MbtI inh 96
CCN(Cc1ccc2c(c1)OCCO2)C(=S)NCc1ccco1	MbtI inh 89
COc1cc2c(=O)n(Cc3ccccc3Cl)c(=O)n(CC(=O)NC3CCCCC3)c2cc1OC	none
CCOC(=O)c1nnn(-c2nn3nnnc3c3ccccc23)c1C	MenB inh 32
On1ccccc1=S	AID504770 -5.3, MbtI inh 92
O=C(CC(c1cccs1)N1Cc2ccccc2C1=O)NCc1ccc(CN2CCOCC2)o1 (centres undefined)	none
CC(C)(C)N(Cc1ccccc1)C(=O)CSc1nncs1	none
S=C1CSc2ccccc2N1	MbtI inh 78
O=C(Sc1cccs1)C1COc2ccccc2O1 (centres undefined)	AID504770 -2.3 (no result: MbtI inh, Polio RdRp inh, MenB inh)
O=C(O)C1CCCN(S(=O)(=O)Cc2ccccc2)C1 (centres undefined)	none
O=c1cc(NCCc2ccccc2)c2ccccc2o1	MenB inh 33
O=C(N=Nc1c(O)[nH]c2cc3c(cc12)OCCCO3)C1CCCCC1	none
CCc1c(C)sc(NC(=O)/C=C/c2cccs2)c1C(=O)OC	none
Cc1ccc(-c2nnc(SCCC(=O)N3CCOCC3)o2)cc1	MenB inh 28
C=CCN1CCN(Cc2nnnn2Cc2ccc(OC)cc2)CC1	MenB inh 42
Nn1c(SCC(=O)N(Cc2ccco2)C2=CCCCC2)nnc1-c1ccc(OC(F)F)cc1	none
c1ccc2[nH]c(SCCCN3CCCCC3)nc2c1	none
CCOC(=O)c1sc(N)c(C#N)c1CSc1nnc2ccccn12	none
[O-]c1n[n+](-c2ccccc2)no1	AID504770 -3.05 (no result: MbtI inh)
CCn1c(Cc2ccc(OC)cc2)nnc1SCC(=O)NC1=NCCS1	none
Cn1nc(C(=O)OCc2nnc(-c3ccccc3)o2)c2ccccc2c1=O	none
CC(C)NCC(O)COc1cccc2ccccc12 (centres undefined)	Polio RdRp inh 100.0!
COc1ccc(NC(=S)Nc2ccn(C)n2)c(OC)c1	none
O=C(O)CCOc1ccc(F)cc1F	none (no result: MbtI inh, Polio RdRp inh, MenB inh)
COc1ccc(NC(=O)c2cc3ccc(O)cc3o/c2=N\O)cc1	MenB inh 32
CCCCNc1nc2ccccc2n1CC(=O)N1CCc2ccccc21	none
CCN(CC(=O)Nc1ccc2[nH]c(=O)[nH]c2c1)Cc1nc2ccccc2c(=O)[nH]1	none
CCCN1C(=O)/C(=N\OCC(=O)Nc2ccc(S(=O)(=O)N3CCOCC3)cc2)c2ccccc21	none
CCN(CC)C(=O)NC1CCCCCC1	none
CCc1cccc(NC(=O)/C=C/c2ccco2)c1	MbtI inh 78
O=C1C=CC(=O)N1c1ccc(S(=O)(=O)Nc2ccc(C(F)(F)F)cc2)cc1	MbtI inh 98
Cc1ccc(CNC(=O)CN2NS(=O)(=O)c3ccccc3C2=O)cc1	MbtI inh 91
O=c1[nH]c(=S)[nH]nc1-c1ccc(F)c(F)c1	MbtI inh 101
O=c1[nH]c(=S)[nH]nc1Cc1ccc(Cl)c(Cl)c1	MbtI inh 57.8
CCC(O)(c1ccc(OC)cc1)C(CN1CCCC1)c1ccccc1 (centres undefined)	none
NC(=O)CSc1nc2ccc(Cl)cc2[nH]1	none
CC(C)Cn1cc(NC(=O)NCc2ccccc2)c2ccccc2c1=O	Polio RdRp inh 12 (no result: AID504770, MbtI inh, MenB inh)
COc1ccc(OC)c(N2C(=O)C=CC2=O)c1	MbtI inh 97 (no result: MenB inh)
CCOc1cc(C(C#N)N2CCOCC2)ccc1OC (centres undefined)	none (no result: MbtI inh, Polio RdRp inh, MenB inh)
Cc1cn(C2CC(O)C(CO)O2)c(=O)[nH]c1=O (centres undefined)	none
CCOc1ccc(C(=O)CSc2nnc(-c3ccco3)c(-c3ccco3)n2)cc1NC(=O)CC	MbtI inh 94, MenB inh 62
O=C(NCCN1CCOCC1)c1nc(-c2ccc(Cl)cc2)n2c1CCCCC2	AID504770 -2.6
COCCN1CN(Cc2ccco2)CC2=C1CC(c1ccccc1)CC2=O (centres undefined)	none
C[n+]1c(CF)sc2ccccc21	MbtI inh 97 (no result: MenB inh)
O=C1CSc2ccc(C(=O)OCC(=O)N3CCCc4ccccc43)cc2N1	MbtI inh 60
O=c1[nH]nc(Sc2ncn[nH]2)c(=O)[nH]1	none
Cc1cc(O)c(C(C)C)cc1NC(=O)c1ccccc1	none (no result: MbtI inh)
CNC(=O)c1sc(=S)n(-c2ccccc2)c1N	MbtI inh 66
CCn1c(SCC(=O)Nc2ccc(C)c(C)c2)nnc1-c1nonc1NC(C)=O	none (no result: AID504770, MbtI inh, MenB inh)
CCCC12CN3CC(C)(CN(C1)C3c1c(C)n(C)c3ccccc13)C2=O (centres undefined)	none
O=C1C(Nc2cccc(O)c2)=C(n2nnc3ccccc32)C(=O)c2ccccc21	Polio RdRp inh 51
COc1ccc2nc3oc(C(=O)NCCC4=CCCCC4)cc3cc2c1	AID504770 -5.2
COC(=O)c1ccc2c(=O)[nH]c(COC(=O)c3cccnc3Nc3ccccc3OC)nc2c1	AID504770 -4
CCCCNC(=O)c1c[nH]c2ccc(C)cc2c1=O	none
O=Nc1c(O)[nH]c2cc3c(cc12)OCCO3	Polio RdRp inh 86
C=CCn1c(=O)[nH]c2nc3cc(N=CN(C)C)c(C)cc3nc2c1=O	none
O=C(CN1C(=O)c2ccccc2C1=O)c1ccc(Cl)cc1	Polio RdRp inh 6.0
O=C(Cc1nc2ccccc2[nH]1)C(F)(F)F	none
CCOc1cc(CNCC(c2ccc(OC)cc2)N2CCCCC2)ccc1OC(C)C(=O)N(C)C (centres undefined)	MenB inh 49
CC(C)Cn1c(SCc2nnc(-c3cccs3)o2)nc(O)cc1=O	Polio RdRp inh 83.0
